Data published in PMC5540273 (PLoS ONE, 2017).

Each compound was assayed on T1, RSK4(Kin.Dom.1-N-terminal). Settings: concentration: 1 μM,replicates: in singlicate; n = 1.
T1 construct: gene RPS6KA6
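Also: KINOMEscan kinase panel screen.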

SMILES	%Inh [%]
COc1cccc(C2=C(Nc3cccc(Cl)c3)C(=O)NC2=O)c1 [SB-341556]	43
CCn1c(-c2nonc2N)nc2cncc(CNC3CCNCC3)c21.Cl [SB-747651]	10
Cn1ccc2ncnc(Oc3ccc(NC(=O)Nc4cncc(C(F)(F)F)c4)c(Cl)c3)c21	0
CN(c1ccccc1CNc1nc(Nc2ccc3c(c2)CC(=O)N3)ncc1C(F)(F)F)S(C)(=O)=O	67
COc1cccc(CNC(=O)NC2CCN(c3ccnc(Nc4cc(OC)c(OC)c(OC)c4)n3)C2)c1 (centres unmarked) [GSK1379765]	7
COc1cc(Nc2nccc(N3CCC(NC(=O)c4cccc(C#N)c4)C3)n2)cc(OC)c1OC (centres unmarked) [GSK1379751]	0
COc1cc2nccc(Nc3ccc(Oc4ccccc4)cc3)c2cc1OC.Cl [GI261656]	0
O=C(Nc1cccc(C(F)(F)F)c1)c1cccc(Oc2ccc3nccn3n2)c1	23
Nc1nccc(-c2ccc3c(N)n[nH]c3c2)n1 [GSK1034945]	59
C[C@@H](Oc1cc(-n2cnc3cc(-c4cnn(C)c4)ccc32)sc1C(N)=O)c1ccccc1Cl [GSK580432]	37
CCNCC(Cc1ccccc1)NC(=O)c1cc(Br)c(-c2ccnc3[nH]ccc23)s1.Cl.Cl (centres unmarked) [GSK1383280]	33
O=C(Nc1ccc(Oc2ccc3nc(NC(=O)C4CC4)cn3n2)c(F)c1)c1cccn(-c2ccccc2)c1=O	0
N#Cc1cccc(C(=O)NC2CCN(c3ccnc(Nc4ccc(F)cc4)n3)C2)c1 (centres unmarked) [GSK1379708]	0
CSc1nccc(-c2c(-c3ccc(F)cc3)ncn2CCCN2CCOCC2)n1.Cl [SB-217146]	18
COc1cccc(OC)c1C(=O)Nc1cccc(-c2nn3ccccc3c2-c2ccnc(Nc3cccc(F)c3)n2)c1 [GSK361065]	0
O=C(NOCC1CC1)c1cc(Br)c(F)c(F)c1Nc1ccc(I)cc1Cl	0
Cc1ccc(CC(=O)N2CCc3cc(-c4cn(C)c5ncnc(N)c45)ccc32)cc1 [GSK2634758]	0
CC(C)c1nc(-c2cccc(NS(=O)(=O)c3ccccc3)c2)c(-c2ccnc(Nc3ccc4c(c3)CN(C)CC4)n2)s1 [GSK1649598]	0
Cc1ccc(C(=O)Nc2ccc(Oc3ccc4nc(NC(=O)C5CC5)cn4c3)c(F)c2)c(=O)n1-c1ccccc1	0

SMILES	%Inh [%]
c1ccc(Oc2ccc(Nc3ccnc4ccc(-c5ccccn5)cc34)cc2)cc1 [GW407034]	4
O=C(Nc1n[nH]c2cc(-c3ccco3)ccc12)C1CC1 [SB-737447]	26
C[C@@H]1CNc2c(sc3ccc4nc(-c5ccc(O)cc5)ccc4c23)C(=O)N1	80
CCn1c(-c2nonc2N)nc2cncc(Br)c21 [SB-738004]	64
CS(=O)c1ccc(-c2coc3ccc(-c4n[nH]c(=O)o4)cc23)cc1 (centres unmarked)	6
CN1CCN(CCCNc2nccc(-c3c(-c4ccc(F)cc4)nn4cc(C(N)=O)ccc34)n2)CC1 [GW622475]	0
CC(C(=O)NC1CCN(c2ccnc(Nc3ccc(F)cc3)n2)C1)c1ccc(Cl)cc1 (centres unmarked) [GSK1379713]	0
CC(=O)c1c(-c2ccncc2)[nH]c(-c2ccncc2)c1C [GW493036]	0
CS(=O)(=O)c1cccc(CNc2nc(Nc3ccc4c(c3)[C@@H]3C[C@@H]4CNC3=O)ncc2C(F)(F)F)c1	73
FC(F)(F)c1cc(Br)cc(Nc2nccc(-c3cnn4ncccc34)n2)c1 [GW810578]	13
CC(=O)Nc1ccc(-c2cc3ncnc(SCC(=O)O)c3s2)cc1	13
NC(=O)Nc1sc(-c2ccc(F)cc2)cc1C(N)=O [GW789449]	76
CN(c1cccc(CNc2nc(Nc3ccc4c(c3)CC(=O)N4)ncc2C(F)(F)F)c1)S(C)(=O)=O	77
COC(=O)Nc1nc2cc(Oc3ccc(NC(=O)Nc4cc(C(F)(F)F)ccc4Cl)cc3)ccc2[nH]1.Cl [GW697465]	0
COc1ccc(Nc2nccc(N3CCC(NC(=O)c4cccc(C#N)c4)C3)n2)cc1 (centres unmarked) [GSK1379730]	0
Cc1ccc(Nc2ccnc(Nc3ccc4c(c3)CS(=O)(=O)C4)n2)cc1O.Cl [GW579362]	0
Cl.Cl.NC[C@H](CC1CCCCC1)NC(=O)c1ccc(-c2ccnc3[nH]ccc23)s1 [GSK1581428]	84
Cc1n[nH]c2cc(Nc3ccnc(Nc4cccc(CN5CCOCC5)c4)n3)ccc12 [GW682569]	19

These compounds were tested on T2, RSK4(Kin.Dom.2-C-terminal). Settings: concentration: 1 μM,replicates: in singlicate; n = 1.
T2 construct: gene RPS6KA6

SMILES	%Inh [%]
COc1cccc(C2=C(Nc3cccc(Cl)c3)C(=O)NC2=O)c1 [SB-341556]	76
CCn1c(-c2nonc2N)nc2cncc(CNC3CCNCC3)c21.Cl [SB-747651]	25
Cn1ccc2ncnc(Oc3ccc(NC(=O)Nc4cncc(C(F)(F)F)c4)c(Cl)c3)c21	12
CN(c1ccccc1CNc1nc(Nc2ccc3c(c2)CC(=O)N3)ncc1C(F)(F)F)S(C)(=O)=O	2
COc1cccc(CNC(=O)NC2CCN(c3ccnc(Nc4cc(OC)c(OC)c(OC)c4)n3)C2)c1 (centres unmarked) [GSK1379765]	3
COc1cc(Nc2nccc(N3CCC(NC(=O)c4cccc(C#N)c4)C3)n2)cc(OC)c1OC (centres unmarked) [GSK1379751]	9
COc1cc2nccc(Nc3ccc(Oc4ccccc4)cc3)c2cc1OC.Cl [GI261656]	9
O=C(Nc1cccc(C(F)(F)F)c1)c1cccc(Oc2ccc3nccn3n2)c1	22
Nc1nccc(-c2ccc3c(N)n[nH]c3c2)n1 [GSK1034945]	24
C[C@@H](Oc1cc(-n2cnc3cc(-c4cnn(C)c4)ccc32)sc1C(N)=O)c1ccccc1Cl [GSK580432]	7
CCNCC(Cc1ccccc1)NC(=O)c1cc(Br)c(-c2ccnc3[nH]ccc23)s1.Cl.Cl (centres unmarked) [GSK1383280]	18
O=C(Nc1ccc(Oc2ccc3nc(NC(=O)C4CC4)cn3n2)c(F)c1)c1cccn(-c2ccccc2)c1=O	0
N#Cc1cccc(C(=O)NC2CCN(c3ccnc(Nc4ccc(F)cc4)n3)C2)c1 (centres unmarked) [GSK1379708]	0
CSc1nccc(-c2c(-c3ccc(F)cc3)ncn2CCCN2CCOCC2)n1.Cl [SB-217146]	21
COc1cccc(OC)c1C(=O)Nc1cccc(-c2nn3ccccc3c2-c2ccnc(Nc3cccc(F)c3)n2)c1 [GSK361065]	12
O=C(NOCC1CC1)c1cc(Br)c(F)c(F)c1Nc1ccc(I)cc1Cl	21
Cc1ccc(CC(=O)N2CCc3cc(-c4cn(C)c5ncnc(N)c45)ccc32)cc1 [GSK2634758]	15
CC(C)c1nc(-c2cccc(NS(=O)(=O)c3ccccc3)c2)c(-c2ccnc(Nc3ccc4c(c3)CN(C)CC4)n2)s1 [GSK1649598]	46
Cc1ccc(C(=O)Nc2ccc(Oc3ccc4nc(NC(=O)C5CC5)cn4c3)c(F)c2)c(=O)n1-c1ccccc1	0

SMILES	%Inh [%]
c1ccc(Oc2ccc(Nc3ccnc4ccc(-c5ccccn5)cc34)cc2)cc1 [GW407034]	14
O=C(Nc1n[nH]c2cc(-c3ccco3)ccc12)C1CC1 [SB-737447]	10
C[C@@H]1CNc2c(sc3ccc4nc(-c5ccc(O)cc5)ccc4c23)C(=O)N1	8
CCn1c(-c2nonc2N)nc2cncc(Br)c21 [SB-738004]	29
CS(=O)c1ccc(-c2coc3ccc(-c4n[nH]c(=O)o4)cc23)cc1 (centres unmarked)	27
CN1CCN(CCCNc2nccc(-c3c(-c4ccc(F)cc4)nn4cc(C(N)=O)ccc34)n2)CC1 [GW622475]	91.6
CC(C(=O)NC1CCN(c2ccnc(Nc3ccc(F)cc3)n2)C1)c1ccc(Cl)cc1 (centres unmarked) [GSK1379713]	0
CC(=O)c1c(-c2ccncc2)[nH]c(-c2ccncc2)c1C [GW493036]	4
CS(=O)(=O)c1cccc(CNc2nc(Nc3ccc4c(c3)[C@@H]3C[C@@H]4CNC3=O)ncc2C(F)(F)F)c1	5
FC(F)(F)c1cc(Br)cc(Nc2nccc(-c3cnn4ncccc34)n2)c1 [GW810578]	0
CC(=O)Nc1ccc(-c2cc3ncnc(SCC(=O)O)c3s2)cc1	18
NC(=O)Nc1sc(-c2ccc(F)cc2)cc1C(N)=O [GW789449]	4
CN(c1cccc(CNc2nc(Nc3ccc4c(c3)CC(=O)N4)ncc2C(F)(F)F)c1)S(C)(=O)=O	54
COC(=O)Nc1nc2cc(Oc3ccc(NC(=O)Nc4cc(C(F)(F)F)ccc4Cl)cc3)ccc2[nH]1.Cl [GW697465]	25
COc1ccc(Nc2nccc(N3CCC(NC(=O)c4cccc(C#N)c4)C3)n2)cc1 (centres unmarked) [GSK1379730]	0
Cc1ccc(Nc2ccnc(Nc3ccc4c(c3)CS(=O)(=O)C4)n2)cc1O.Cl [GW579362]	35
Cl.Cl.NC[C@H](CC1CCCCC1)NC(=O)c1ccc(-c2ccnc3[nH]ccc23)s1 [GSK1581428]	12
Cc1n[nH]c2cc(Nc3ccnc(Nc4cccc(CN5CCOCC5)c4)n3)ccc12 [GW682569]	16
